Results published in PubChem BioAssay (NCATS).
Results filed as inconclusive are left out. The source made the active and inactive calls. Unless noted, the call rests on the fitted dose curve; in most records, active means well fitted curve in the direction sought with a large enough effect; inconclusive means small, poorly fitted or top-dose-only effect, or another doubt; inactive means no such curve, though single readings can be large; an effect the other way counts as inactive or inconclusive.

Key:
[1] = qHTS assay for measurement of the activity of small molecule inhibitors on Zika virus induced Caspase-3 activity in human iPSC derived neural progenitor cells (hNPCs) (AID 1224857); further: nearly all actives have a fitted effect of over 65% in size
Outline: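 Pretreat hNPCs with compound 1 h; infect ZIKV 2 FFU/cell; 6 h 37 C, 5% CO2; Caspase-Glo 3/7, 30 min RT; luminescence; normalize to no-virus and virus-only wells.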

[2] = qHTS assay for measurement of the activity of small molecule inhibitors on Zika virus induced Caspase-3 activity in human astrocytoma cells (AID 1224859)
Outline: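 Human SNB-19 astrocytoma cells in RPMI 1640 with 10% FBS receive compound one hour ahead of Zika virus at 2 FFU/cell. After 6 h infection, caspase-3/7 activity is detected by Caspase-Glo luminescence.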

[3] = qHTS assay to identify small molecule inhibitors of chordoma cells - UCH-1 (AID 1259355); further: nearly all actives have a fitted effect of over 55% in size
Outline: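 Screening used approved and investigational drugs in 15-point titration against 800 seeded cells per well. A fixed combination of auranofin with camptothecin, doxorubicin, rubitecan and topotecan followed compound addition, and growth was scored by CellTiter-Glo after 48hr.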

[4] = qHTS assay to identify small molecule inhibitors of chordoma cells - UCH-2 (AID 1259356); further: series mostly up to about 46 µM
[5] = P-glycoprotein substrates identified in KB-8-5-11 adenocarcinoma cell line, qHTS therapeutic library screen (AID 1346987); further: series mostly up to about 44 µM; nearly all actives have a fitted effect of over 65% in size
Outline: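 Compounds are pinned in dose-response onto KB-8-5-11 cells (500 cells/well, colchicine-free medium) and left 72 h at 37 degree C. CellTiter-Glo luminescence then yields AC50 values.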

[6] = Natriuretic polypeptide receptor (hNpr1) antagonism - Pilot counterscreen GloSensor control cell line (AID 1347045; calls by dose curve; further: series mostly up to about 38 µM)
Outline: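 Control counterscreen: luciferase cGMP-biosensor HEK293 cells (no Npr1) received compound for 30 min at room temperature after GloSensor substrate loading. Luminescence was measured before and 20 min after soluble guanylyl cyclase activation by 50 uM nitroprusside.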

[7] = molecular target: Atrial natriuretic peptide receptor 1 (Homo sapiens) (UniProt P16066); experiment: Natriuretic polypeptide receptor (hNpr1) antagonism - Pilot screen (AID 1347049; calls by dose curve;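 further: agonist-evoked cGMP luminescence read 20 min after hNppA addition; series mostly up to about 58 µM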)
Outline: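 cGMP-sensor HEK293/hNpr1 cells, 1500/well, plated overnight at 37C. 2% GloSensor reagent, 2 h RT. Compound (23 nL pin transfer) 30 min RT, baseline luminescence pre-read. 0.1 nM hNppA, 20 min RT, post-read.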

[8] = molecular target: Atrial natriuretic peptide receptor 2 (Homo sapiens) (UniProt P20594); experiment: Natriuretic polypeptide receptor (hNpr2) antagonism - Pilot subtype selectivity assay (AID 1347050; calls by dose curve)
Outline: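 Luminescence from a genetically encoded cGMP luciferase biosensor in hNpr2-expressing HEK293 cells is read before and 20 min after adding 1 nM hNppC. Test compounds, in interplate 1:5 titrations, are added 30-50 min ahead of the agonist.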

[9] = NS1 protein of Zika virus - qHTS assay to identify small molecule inhibitors in human HEK 293 cells (AID 1347053); further: series mostly up to about 46 µM; nearly all actives have a fitted effect of over 55% in size
Outline: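 In this cell-based screen, HEK 293 cultures received compound for one hour before Zika MR766 at MOI = 0.5. NS1 was quantified 24 hours later by TR-FRET, normalized to virus-free wells and infected wells.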

[10] = molecular target: T1, Tyrosine-protein phosphatase non-receptor type substrate 1 (Homo sapiens) + Leukocyte surface antigen CD47 (Homo sapiens) (UniProt P78324+Q08722); experiment: CD47-SIRPalpha protein protein interaction - LANCE assay qHTS validation (AID 1347057; active means well fitted curve in the direction sought with a large enough effect in the signal ratio, with a control signal flat, not every such curve was filed as active; the % refers to the signal ratio; further: series mostly up to about 38 µM)
Outline: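 Inhibition of soluble CD47/SIRPalpha ectodomain association by titrated compounds, measured as 665/615 nm time-resolved FRET ratio after sequential 30 min room-temperature incubations.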

[11] = molecular target: T1, Tyrosine-protein phosphatase non-receptor type substrate 1 (Homo sapiens) + Leukocyte surface antigen CD47 (Homo sapiens); experiment: CD47-SIRPalpha protein protein interaction - HTRF assay qHTS validation (AID 1347058; active means well fitted curve in the direction sought with a large enough effect in the signal ratio, not every such curve was filed as active; the % refers to the signal ratio; further: series mostly up to about 38 µM)
Outline: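 Soluble extracellular domains (6His-CD47, Avi-tag-biotinylated SIRPalpha) in PBS pH 7.4 with 0.05% IGEPAL CA-630. Compounds were preincubated 30 min at RT with CD47 and anti-His-Eu, then SIRPalpha and SAV-XL665 were added. TR-FRET 665/615 ratio.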

[12] = molecular target: T1, Tyrosine-protein phosphatase non-receptor type substrate 1 (Homo sapiens) + Leukocyte surface antigen CD47 (Homo sapiens); experiment: CD47-SIRPalpha protein protein interaction - Alpha assay qHTS validation (AID 1347059);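 further: bead proximity luminescence from CD47 binding SIRPalpha after compound preincubation with SIRPalpha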
Outline: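 SIRPalpha-biotin 25 nM + cpd, 30 min RT, dark; add CD47-His 12.5 nM, 30 min; add Ni-NTA/SAV beads 10 ug/mL, 30 min; AlphaScreen. Buffer PBS pH 7.4 + 0.05% IGEPAL CA-630. Non-biotinylated SIRPalpha as control inhibitor.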

[13] = molecular target: Parathyroid hormone/parathyroid hormone-related peptide receptor (Homo sapiens) (UniProt Q03431); experiment: qHTS for PTHR1 Agonists: Optimization Screen against the NCGC LOPAC library (AID 1347079);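 further: GloSensor cAMP luminescence in HEK-293 GP2 cells expressing human PTHR1 with IBMX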
Outline: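 HEK-293 GP2 cells, PTHR1 + GloSensor cAMP; 3000 cells/well, o/n. Luciferin + IBMX 0.5mM each (stock), 1 hr 37C. Cpd titration, 1 hr 37C. Lum after 15 min RT. Ctrl M-PTH(1-15) top 10uM.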

[14] = qHTS of pediatric cancer cell lines to identify multiple opportunities for drug repurposing: Primary screen for TC32 cells (AID 1347089); further: nearly all actives have a fitted effect of over 60% in size
Outline: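 Luminescent CellTiter-Glo read-out of metabolically active TC32 cells after 48 h compound exposure. Primary: MIPE 11-point, 0.78 nM–46 µM; NPC 8-point, 0.59 nM–46 µM. Confirmatory: 11-point dilutions.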

[15] = qHTS of pediatric cancer cell lines to identify multiple opportunities for drug repurposing: Primary screen for DAOY cells (AID 1347090); further: series mostly up to about 46 µM; nearly all actives have a fitted effect of over 55% in size
Outline: (§1)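 Viability measured as metabolically active cells via CellTiter-Glo luminescence following 48 hours of compound exposure, 11-point dilutions in confirmatory testing. 500-1,000 cells/well plated 5 hours before dosing; controls were DMSO and 2.3 µM bortezomib.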

[16] = qHTS of pediatric cancer cell lines to identify multiple opportunities for drug repurposing: Primary screen for SJ-GBM2 cells (AID 1347091)
Outline: as §1

Measured: Potency

Parathyroid hormone/parathyroid hormone-related peptide receptor (Homo sapiens), sequence (Q03431 whole entry, looked up): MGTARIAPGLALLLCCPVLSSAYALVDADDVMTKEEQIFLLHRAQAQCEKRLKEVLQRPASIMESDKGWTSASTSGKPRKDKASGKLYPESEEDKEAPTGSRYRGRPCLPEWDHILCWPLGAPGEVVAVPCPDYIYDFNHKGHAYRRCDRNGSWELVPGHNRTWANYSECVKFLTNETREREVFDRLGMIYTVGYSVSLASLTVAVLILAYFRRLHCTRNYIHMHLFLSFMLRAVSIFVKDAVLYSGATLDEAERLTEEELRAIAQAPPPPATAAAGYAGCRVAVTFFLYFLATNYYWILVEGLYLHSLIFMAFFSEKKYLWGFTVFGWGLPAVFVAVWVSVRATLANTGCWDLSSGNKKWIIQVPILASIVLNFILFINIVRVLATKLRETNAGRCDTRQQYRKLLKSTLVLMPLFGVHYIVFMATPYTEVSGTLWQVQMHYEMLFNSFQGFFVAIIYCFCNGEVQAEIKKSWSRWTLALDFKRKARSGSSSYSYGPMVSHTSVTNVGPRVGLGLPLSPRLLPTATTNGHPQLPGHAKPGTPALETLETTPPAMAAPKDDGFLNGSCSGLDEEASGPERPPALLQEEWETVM
Atrial natriuretic peptide receptor 2 (Homo sapiens), sequence (P20594 whole entry, looked up): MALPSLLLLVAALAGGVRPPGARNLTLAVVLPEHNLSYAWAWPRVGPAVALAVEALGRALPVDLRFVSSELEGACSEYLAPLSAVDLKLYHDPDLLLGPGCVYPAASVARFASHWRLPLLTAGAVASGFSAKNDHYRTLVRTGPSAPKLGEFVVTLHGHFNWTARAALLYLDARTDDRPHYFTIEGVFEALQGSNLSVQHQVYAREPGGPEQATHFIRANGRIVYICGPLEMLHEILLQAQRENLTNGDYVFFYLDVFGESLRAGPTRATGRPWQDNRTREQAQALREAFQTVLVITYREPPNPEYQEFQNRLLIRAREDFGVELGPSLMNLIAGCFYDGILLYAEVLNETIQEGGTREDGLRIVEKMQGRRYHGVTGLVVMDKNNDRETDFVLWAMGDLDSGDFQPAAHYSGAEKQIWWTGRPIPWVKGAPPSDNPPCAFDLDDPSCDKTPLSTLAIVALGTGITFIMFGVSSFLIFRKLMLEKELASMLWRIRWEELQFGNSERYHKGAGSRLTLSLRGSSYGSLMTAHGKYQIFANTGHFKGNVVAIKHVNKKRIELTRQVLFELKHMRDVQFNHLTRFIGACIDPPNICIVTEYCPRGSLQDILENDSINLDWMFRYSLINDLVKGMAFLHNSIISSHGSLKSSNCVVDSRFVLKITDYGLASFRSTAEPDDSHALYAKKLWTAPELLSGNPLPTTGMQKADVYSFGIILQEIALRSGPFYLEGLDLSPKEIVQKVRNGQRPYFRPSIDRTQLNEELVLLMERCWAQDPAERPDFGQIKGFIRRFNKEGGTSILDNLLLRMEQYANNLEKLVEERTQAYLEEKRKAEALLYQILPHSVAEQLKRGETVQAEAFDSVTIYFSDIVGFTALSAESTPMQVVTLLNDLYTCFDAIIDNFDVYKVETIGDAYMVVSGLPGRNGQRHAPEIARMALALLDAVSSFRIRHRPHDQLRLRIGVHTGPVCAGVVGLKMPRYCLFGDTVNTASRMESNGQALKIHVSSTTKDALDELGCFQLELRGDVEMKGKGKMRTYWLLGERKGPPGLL
Atrial natriuretic peptide receptor 1 (Homo sapiens), sequence (P16066 whole entry, looked up): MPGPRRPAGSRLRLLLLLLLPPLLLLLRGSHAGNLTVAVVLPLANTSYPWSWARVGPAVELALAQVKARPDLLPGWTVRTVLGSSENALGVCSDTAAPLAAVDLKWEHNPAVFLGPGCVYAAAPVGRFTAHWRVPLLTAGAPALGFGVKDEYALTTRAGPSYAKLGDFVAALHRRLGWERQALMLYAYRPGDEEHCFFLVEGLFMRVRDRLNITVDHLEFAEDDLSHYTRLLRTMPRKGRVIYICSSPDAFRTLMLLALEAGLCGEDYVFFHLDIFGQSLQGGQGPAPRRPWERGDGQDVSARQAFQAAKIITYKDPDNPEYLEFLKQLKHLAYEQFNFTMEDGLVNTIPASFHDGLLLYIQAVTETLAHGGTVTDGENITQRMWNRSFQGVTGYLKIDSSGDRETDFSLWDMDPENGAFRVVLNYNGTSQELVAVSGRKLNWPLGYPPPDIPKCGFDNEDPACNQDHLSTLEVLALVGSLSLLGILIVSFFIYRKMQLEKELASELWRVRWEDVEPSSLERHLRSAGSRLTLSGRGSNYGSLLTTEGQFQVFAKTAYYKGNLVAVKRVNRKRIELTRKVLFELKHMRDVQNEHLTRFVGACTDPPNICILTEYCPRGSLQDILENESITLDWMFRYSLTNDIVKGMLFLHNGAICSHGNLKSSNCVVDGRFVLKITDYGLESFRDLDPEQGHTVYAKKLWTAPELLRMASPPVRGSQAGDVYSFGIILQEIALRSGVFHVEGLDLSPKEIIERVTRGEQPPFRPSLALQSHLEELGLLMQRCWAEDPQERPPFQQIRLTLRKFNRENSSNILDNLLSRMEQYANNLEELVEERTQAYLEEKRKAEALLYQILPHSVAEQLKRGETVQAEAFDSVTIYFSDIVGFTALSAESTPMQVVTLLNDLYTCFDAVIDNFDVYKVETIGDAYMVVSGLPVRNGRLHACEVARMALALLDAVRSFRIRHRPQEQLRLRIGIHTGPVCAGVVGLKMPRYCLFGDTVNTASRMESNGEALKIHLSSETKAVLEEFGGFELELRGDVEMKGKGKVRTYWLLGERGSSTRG
T1 sequence (P78324 whole entry, looked up, the tested form may be a part): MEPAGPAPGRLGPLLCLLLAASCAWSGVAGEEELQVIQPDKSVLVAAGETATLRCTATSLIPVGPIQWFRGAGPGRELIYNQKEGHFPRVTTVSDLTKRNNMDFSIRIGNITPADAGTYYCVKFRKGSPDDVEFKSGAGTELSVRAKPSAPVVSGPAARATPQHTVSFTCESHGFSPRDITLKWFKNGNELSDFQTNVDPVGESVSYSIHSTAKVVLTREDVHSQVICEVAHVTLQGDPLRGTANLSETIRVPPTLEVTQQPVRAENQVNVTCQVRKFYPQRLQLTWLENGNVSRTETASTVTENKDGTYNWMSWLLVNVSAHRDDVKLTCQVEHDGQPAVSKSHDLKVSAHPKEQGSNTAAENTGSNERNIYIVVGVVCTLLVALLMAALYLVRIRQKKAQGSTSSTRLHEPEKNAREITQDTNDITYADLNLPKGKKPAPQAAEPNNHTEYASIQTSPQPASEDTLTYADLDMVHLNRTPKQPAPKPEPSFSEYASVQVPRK
T1 sequence (Q08722 whole entry, looked up, the tested form may be a part): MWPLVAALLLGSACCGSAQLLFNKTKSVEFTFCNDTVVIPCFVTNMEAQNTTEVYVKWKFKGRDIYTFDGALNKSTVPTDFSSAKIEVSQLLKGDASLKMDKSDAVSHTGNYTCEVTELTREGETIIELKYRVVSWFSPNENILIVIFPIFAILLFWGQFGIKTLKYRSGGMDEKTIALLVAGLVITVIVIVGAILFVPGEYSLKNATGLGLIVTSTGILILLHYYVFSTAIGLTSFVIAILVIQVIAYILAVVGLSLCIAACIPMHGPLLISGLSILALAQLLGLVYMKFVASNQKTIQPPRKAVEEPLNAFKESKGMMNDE

C[C@@H](O)[C@H]1C(=O)N2C(C(=O)O)=C(SCCN=CN)C[C@H]12
inactive: all assays above

CCN1CCc2nc(N)oc2CC1
not listed: [11]
inactive: all other assays above

Cc1ccc(S(=O)(=O)NC(=O)NN2CCCCCC2)cc1
not listed: [13]
inactive: all other assays above

CNCCC(Oc1ccccc1OC)c1ccccc1 (centres undefined)
inactive: all assays above

CC(C)[N+](C)(CCOC(=O)C1c2ccccc2Oc2ccccc21)C(C)C
inactive: all assays above

NC(=O)c1cn(Cc2c(F)cccc2F)nn1
inactive: all assays above

CCCOc1ccccc1-c1nc2n[nH]nc2c(=O)[nH]1
not listed: [14]
inactive: all other assays above

CN1C(=O)CC[C@H]1c1cccnc1
not listed: [13]
inactive: all other assays above
